# Reference: the supplement of paper PMC8728848
# This is one part of a sample in which the strongest signals are shown more often than they occur.
# B1: Epa19 (Candida glabrata) (protein)
# chain: MGSSHHHHHHSSGLVPRGSHMASSKDPTRFPIGCSPQVLKTQPGLAVKLYSYGHPVPGCSYITYQYPDFPRSGYKKERKLADITGVNGKIDIDLKPNDPCRVLTGHLPSNYNYPDTLTYTNFTMILYGYFQPKVTGYHTFNLEADDLLFMNLGAGNAFDCCKAESTLDNFGNYQSYSLWGSDYAKANITVFLVSGVYYPIRLFYVNRDNNAVIDFSFTTEFDKEKVHDFTSYFFSASDGEQCPGSV
# What was measured:
# Experiment in all cases: glycan array binding signal (z-score within array); higher = stronger binding
# Conditions in all cases: glycan notation: IUPAC condensed, linker removed
# [1] = biological target: Fuc(a1-2)Gal
# Method in brief: (§1)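 The Consortium for Functional Glycomics database supplied 3228 glycan arrays, of which those lacking an available protein sequence were dropped. The binding signal, a within-array Z-score, was averaged across arrays of the same protein sequence and across linkers. Negative scores can be read as non-binding.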
# [2] = biological target: Fuc(a1-2)Gal(b1-3)GlcNAc(b1-2)Man(a1-3)[Fuc(a1-2)Gal(b1-3)GlcNAc(b1-2)Man(a1-6)]Man(b1-4)GlcNAc(b1-4)GlcNAc
# Method in brief: as §1
# [3] = biological target: Fuc(a1-2)Gal(b1-3)GlcNAc(b1-3)[Gal(b1-4)GlcNAc(b1-6)]Gal(b1-4)Glc
# Method in brief: as §1
# [4] = biological target: Fuc(a1-2)Gal(b1-4)Fuc(a1-3)]GlcNAc(b1-2)Man(a1-3)[Fuc(a1-2)Gal(b1-4)[Fuc(a1-3)]GlcNAc(b1-2)Man(a1-6)]Man(b1-4)GlcNAc(b1-4)GlcNAc
# Method in brief: as §1
# [5] = biological target: Fuc(a1-2)Gal(b1-4)GlcNAc
# Method in brief: as §1
# [6] = biological target: Fuc(a1-2)[Gal(a1-3)]Gal
# Method in brief: as §1
# [7] = biological target: Fuc(a1-2)[Gal(a1-3)]Gal(b1-4)GlcNAc(b1-2)Man
# Method in brief: as §1
# [8] = biological target: Fuc(a1-2)[GalNAc(a1-3)]Gal(b1-3)GlcNAc(b1-3)GalNAc
# Method in brief: as §1
# [9] = biological target: Fuc(a1-2)[GalNAc(a1-3)]Gal(b1-4)GlcNAc(b1-6)GalNAc
# Method in brief: as §1
# [10] = biological target: Fuc(a1-2)[GalNAc(a1-3)]Gal(b1-4)[Fuc(a1-3)]GlcNAc
# Method in brief: as §1
# [11] = biological target: Fuc(a1-2)[GalNAc(a1-3)]Gal(b1-4)[Fuc(a1-3)]GlcNAc(b1-3)GalNAc
# Method in brief: as §1
# [12] = biological target: Fuc(a1-3)[Gal(b1-4)]GlcNAc(b1-2)Man
# Method in brief: as §1
# [13] = biological target: Gal(a1-3)Gal(b1-4)[Fuc(a1-3)]GlcNAc(b1-2)Man(a1-3)[Gal(a1-3)Gal(b1-4)[Fuc(a1-3)]GlcNAc(b1-2)Man(a1-6)]Man(b1-4)GlcNAc(b1-4)GlcNAc
# Method in brief: as §1
# [14] = biological target: Gal(a1-4)Gal(b1-3)GlcNAc(b1-2)Man(a1-3)[Gal(a1-4)Gal(b1-3)GlcNAc(b1-2)Man(a1-6)]Man(b1-4)GlcNAc(b1-4)GlcNAc
# Method in brief: as §1
# [15] = biological target: Gal(b1-2)Gal
# Method in brief: as §1
# [16] = biological target: Gal(b1-3)GalNAc
# Method in brief: as §1
# [17] = biological target: Gal(b1-3)GlcNAc(b1-3)GalNAc
# Method in brief: as §1
# [18] = biological target: Gal(b1-3)[Neu5Ac(b2-6)]GalNAc
# Method in brief: as §1
# [19] = biological target: Gal(b1-4)GalNAc(a1-3)[Fuc(a1-2)]Gal(b1-4)GlcNAc
# Method in brief: as §1
# [20] = biological target: Gal(b1-4)Glc6S
# Method in brief: as §1
# [21] = biological target: Gal(b1-4)GlcNAc(b1-2)Man(a1-6)[GlcNAc(b1-2)Man(a1-3)]Man(b1-4)GlcNAc(b1-4)GlcNAc
# Method in brief: as §1
# [22] = biological target: Gal(b1-4)GlcNAc(b1-2)[Gal(b1-4)GlcNAc(b1-6)]Man(a1-6)[Gal(b1-4)GlcNAc(b1-2)Man(a1-3)]Man(b1-4)GlcNAc(b1-4)GlcNAc
# Method in brief: as §1
# [23] = biological target: Gal(b1-4)GlcNAc(b1-3)Gal(b1-4)GlcNAc(b1-2)Man(a1-3)[Gal(b1-4)GlcNAc(b1-3)Gal(b1-4)GlcNAc(b1-2)Man(a1-6)]Man(b1-4)GlcNAc(b1-4)GlcNAc
# Method in brief: as §1
# [24] = biological target: Gal(b1-4)GlcNAc(b1-3)Gal(b1-4)GlcNAc(b1-2)[Gal(b1-4)GlcNAc(b1-3)Gal(b1-4)GlcNAc(b1-6)]Man(a1-6)[Gal(b1-4)GlcNAc(b1-3)Gal(b1-4)GlcNAc(b1-2)Man(a1-3)]Man(b1-4)GlcNAc(b1-4)GlcNAc
# Method in brief: as §1
# [25] = biological target: Gal(b1-4)GlcNAc(b1-3)Gal(b1-4)GlcNAc(b1-3)Gal(b1-4)GlcNAc(b1-2)Man(a1-3)[Gal(b1-4)GlcNAc(b1-3)Gal(b1-4)GlcNAc(b1-3)Gal(b1-4)GlcNAc(b1-2)Man(a1-6)]Man(b1-4)GlcNAc(b1-4)[Fuc(a1-6)]GlcNAc
# Method in brief: as §1
# [26] = biological target: Gal(b1-4)GlcNAc(b1-3)Gal(b1-4)GlcNAc(b1-3)Gal(b1-4)GlcNAc(b1-3)Gal(b1-4)GlcNAc(b1-2)[Gal(b1-4)GlcNAc(b1-3)Gal(b1-4)GlcNAc(b1-3)Gal(b1-4)GlcNAc(b1-3)Gal(b1-4)GlcNAc(b1-6)]Man(a1-6)[Gal(b1-4)GlcNAc(b1-3)Gal(b1-4)GlcNAc(b1-3)Gal(b1-4)GlcNAc(b1-3)Gal(b1-4)GlcNAc(b1-2)Man(a1-3)]Man(b1-4)GlcNAc(b1-4)[Fuc(a1-6)]GlcNAc
# Method in brief: as §1
# [27] = biological target: Gal(b1-4)GlcNAc(b1-3)Gal(b1-4)GlcNAc(b1-3)[Gal(b1-4)GlcNAc(b1-3)Gal(b1-4)GlcNAc(b1-6)]GalNAc
# Method in brief: as §1
# [28] = biological target: Gal(b1-4)GlcNAc(b1-6)GalNAc
# Method in brief: as §1
# [29] = biological target: Gal(b1-4)GlcNAc(b1-6)[Gal(b1-3)]GalNAc
# Method in brief: as §1
# [30] = biological target: Gal3S(b1-4)[Fuc(a1-3)]GlcNAc6S
# Method in brief: as §1
# [31] = biological target: Gal6S(b1-4)GlcNAc
# Method in brief: as §1
# [32] = biological target: GalNAc(a1-3)Gal
# Method in brief: as §1
binder,measurement,setting,value
B1,glycan array binding signal (z-score),[1],-0.231
same,glycan array binding signal (z-score),[2],0.072
same,glycan array binding signal (z-score),[3],-0.333
same,glycan array binding signal (z-score),[4],2.57
same,glycan array binding signal (z-score),[5],-0.459
same,glycan array binding signal (z-score),[6],-0.947
same,glycan array binding signal (z-score),[7],0.045
same,glycan array binding signal (z-score),[8],2.07
same,glycan array binding signal (z-score),[9],0.209
same,glycan array binding signal (z-score),[10],-0.301
same,glycan array binding signal (z-score),[11],1.08
same,glycan array binding signal (z-score),[12],-0.217
same,glycan array binding signal (z-score),[13],2.47
same,glycan array binding signal (z-score),[14],-0.21
same,glycan array binding signal (z-score),[15],-0.099
same,glycan array binding signal (z-score),[16],-0.306
same,glycan array binding signal (z-score),[17],-0.204
same,glycan array binding signal (z-score),[18],2.39
same,glycan array binding signal (z-score),[19],-0.193
same,glycan array binding signal (z-score),[20],2.4
same,glycan array binding signal (z-score),[21],0.102
same,glycan array binding signal (z-score),[22],-1.26
same,glycan array binding signal (z-score),[23],2.29
same,glycan array binding signal (z-score),[24],0.736
same,glycan array binding signal (z-score),[25],0.256
same,glycan array binding signal (z-score),[26],0.024
same,glycan array binding signal (z-score),[27],1.4
same,glycan array binding signal (z-score),[28],-0.146
same,glycan array binding signal (z-score),[29],0.35
same,glycan array binding signal (z-score),[30],0.49
same,glycan array binding signal (z-score),[31],-0.372
same,glycan array binding signal (z-score),[32],-0.246
